The nature of assay [1]: optical density shifts of acrAB sulA E. coli – strain DRC41, OD650, 48 h, E. coli filamentation inducer project, primary screen (AID 1152).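 Further: E. coli MC1000 strain DRC41 lacking acrAB efflux pump and sulA.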 To be noted: higher = more signal, called active from +8 up or from −8 down.
The nature of assay [2]: probe aLefty1 binding on compound microarray – biochemical, small-molecule microarray, 635/667 nm fluorescence, primary screen (AID 1153).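 Further: score merges spot fluorescence with signal-to-noise ratio from the scanned slide images.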 To be noted: higher = more signal.
A short description of assay [3]: plasmodial surface anion channel blockers, osmotic lysis – cell-based, P. falciparum Indochina, OD700, 1 h, primary screen (AID 1154). Conditions: P. falciparum Indochina infected RBC osmotic lysis, higher = more signal, called active from +8 up or from −8 down.
A short description of assay [4]: plasmodial surface anion channel blockers, osmotic lysis – cell-based, P. falciparum Indochina, OD700, 2 h, primary screen (AID 1155).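 Further: lysis reports solute entry through the parasite surface anion channel PSAC.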 To be noted: P. falciparum Indochina infected erythrocytes, higher = more signal, called active from +8 up or from −8 down.
The nature of assay [5]: changes in parasitized red cell lysis, either direction – P. falciparum Indochina, OD700, 3 h, PSAC antagonist project, primary screen (AID 1156). To be noted: P. falciparum-infected erythrocytes, osmotic lysis, higher = more signal, called active from +8 up or from −8 down.
The nature of assay [6]: plasmodial surface anion channel blockers, osmotic lysis – cell-based, P. falciparum Indochina, OD700, 18 h, primary screen (AID 1157). To be noted: P. falciparum Indochina infected erythrocytes, osmotic lysis OD700, 18 h; higher = more signal, called active from +8 up or from −8 down.
Assay [7] can be described thus: S6 kinase pathway phospho-S6 level changes – cell-based, A549, cytoblot, luminescence, serum-stimulated, primary screen (AID 1158).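 Further: serum-stimulated A549 lung adenocarcinoma cells; signal is phosphorylated S6 detected by cytoblot immunostaining with HRP secondary.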 Conditions: 5 h, higher = more signal.
The target of assay [8] is NADPH oxidase 2 (Homo sapiens) (UniProt P04839). Description: compounds shifting NOX2 Amplex Red fluorescence – cell-based, HEK293-NOX2, PMA-stimulated, NOX inhibitor project, primary screen (AID 1159). Further: test concentration not given here. Conditions: 45 min, higher = more signal, called active from +8 up or from −8 down.
For assay [9], the target named is NADPH oxidase 4 (Homo sapiens) (UniProt Q9NPH5). The experiment in a line: compounds shifting NOX4 Amplex Red fluorescence – cell-based, HEK293-NOX4, tetracycline-induced, NOX inhibitor project, primary screen (AID 1160). To be noted: HEK293-NOX4, Amplex Red H2O2 fluorescence, 45 min; higher = more signal, called active from +8 up or from −8 down.
In assay [10] the target is NADPH oxidase 5 (Homo sapiens) (UniProt Q96PH1). Description: compounds shifting NOX5 Amplex Red fluorescence – cell-based, HEK293-NOX5, NOX inhibitor project, primary screen (AID 1161). Conditions: HEK293-NOX5, ionomycin, 45 min, higher = more signal.
A short description of assay [11]: compound effects on lung adenocarcinoma cell viability – A549, calcein-AM fluorescence, 48 h, basal, profiling panel (AID 1162). Further: test concentration not given here. To be noted: higher = more signal.
Assay [12] in a line: compound effects on differentiated 3T3-L1 adipocyte viability – cell-based, 3T3-L1 adipocytes, calcein-AM fluorescence, 48 h, basal, profiling panel (AID 1163). Further: test concentration not given here. Conditions: 3T3-L1 adipocytes viability, higher = more signal.
The nature of assay [13]: compound effects on hepatocellular carcinoma cell viability – HepG2, calcein-AM fluorescence, 48 h, basal, profiling panel (AID 1164). Further: test concentration not given here. Conditions: higher = more signal.
Assay [14] is described as follows: compound effects on multiple myeloma cell viability – MM1S, calcein-AM fluorescence, 48 h, basal, profiling panel (AID 1165). Further: test concentration not given here. Conditions: higher = more signal.
Assay [15] in a line: calcein-AM signal in unstimulated myeloma cells – cell-based, calcein-AM fluorescence, 48 h, PK04 Diversity Set, profiling panel (AID 1166).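 Further: cells grown under basal conditions without added stimulus; test concentration not given here.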 Conditions: RPMI8226 myeloma viability, higher = more signal.
Assay [16] can be described thus: JC-1 mitochondrial signal, unstimulated HepG2 cells – cell-based, JC-1 fluorescence, 24 h, 100 nL compound, profiling panel (AID 1167). Further: test concentration not given here. Conditions: HepG2 mitochondrial potential, higher = more signal.
A short description of assay [17]: JC-1 mitochondrial signal, unstimulated adipocytes – cell-based, JC-1 fluorescence, 3T3-L1 adipocytes, 24 h, 100 nL compound, profiling panel (AID 1168). Further: test concentration not given here. To be noted: JC-1 mitochondrial fluorescence, higher = more signal, called active from +8 up or from −8 down.
Assay [18] in a line: JC-1 mitochondrial signal, unstimulated myeloma cells – cell-based, JC-1 fluorescence, RPMI8226, 24 h, 100 nL compound, profiling panel (AID 1169). Further: test concentration not given here. To be noted: JC-1 mitochondrial potential fluorescence, higher = more signal.
The nature of assay [19]: JC-1 mitochondrial signal, unstimulated MM1S myeloma – cell-based, JC-1 fluorescence, 24 h, 100 nL compound, profiling panel (AID 1170). Further: test concentration not given here. Conditions: MM1S mitochondrial potential, higher = more signal.
A short description of assay [20]: resazurin metabolic signal in A549 cells – cell-based, resazurin fluorescence, 24 h, PK04 Diversity Set, profiling panel (AID 1171). Further: test concentration not given here. Conditions: A549 viability, higher = more signal, called active from +8 up or from −8 down. (In general: Resazurin is reduced to fluorescent resorufin, in cell work by metabolically active cells.)

The source made the active and inactive calls.

Sequence of NADPH oxidase 4 (Homo sapiens) (Q9NPH5 whole entry, looked up): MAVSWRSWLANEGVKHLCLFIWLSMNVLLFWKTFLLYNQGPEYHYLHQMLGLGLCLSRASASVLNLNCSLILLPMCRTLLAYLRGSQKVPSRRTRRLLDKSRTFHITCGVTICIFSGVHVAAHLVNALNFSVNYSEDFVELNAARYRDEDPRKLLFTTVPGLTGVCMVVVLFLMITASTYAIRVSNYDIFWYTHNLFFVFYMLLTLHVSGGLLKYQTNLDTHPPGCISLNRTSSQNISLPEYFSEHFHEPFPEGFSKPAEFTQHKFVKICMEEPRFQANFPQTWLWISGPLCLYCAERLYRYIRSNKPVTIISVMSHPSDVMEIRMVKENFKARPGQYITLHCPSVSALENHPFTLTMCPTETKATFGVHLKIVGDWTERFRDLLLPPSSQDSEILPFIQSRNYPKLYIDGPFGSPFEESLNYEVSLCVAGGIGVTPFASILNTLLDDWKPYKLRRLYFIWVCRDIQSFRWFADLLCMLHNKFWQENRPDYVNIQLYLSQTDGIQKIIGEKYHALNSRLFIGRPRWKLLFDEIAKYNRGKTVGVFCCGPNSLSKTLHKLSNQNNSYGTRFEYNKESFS
Sequence of NADPH oxidase 2 (Homo sapiens) (P04839 whole entry, looked up): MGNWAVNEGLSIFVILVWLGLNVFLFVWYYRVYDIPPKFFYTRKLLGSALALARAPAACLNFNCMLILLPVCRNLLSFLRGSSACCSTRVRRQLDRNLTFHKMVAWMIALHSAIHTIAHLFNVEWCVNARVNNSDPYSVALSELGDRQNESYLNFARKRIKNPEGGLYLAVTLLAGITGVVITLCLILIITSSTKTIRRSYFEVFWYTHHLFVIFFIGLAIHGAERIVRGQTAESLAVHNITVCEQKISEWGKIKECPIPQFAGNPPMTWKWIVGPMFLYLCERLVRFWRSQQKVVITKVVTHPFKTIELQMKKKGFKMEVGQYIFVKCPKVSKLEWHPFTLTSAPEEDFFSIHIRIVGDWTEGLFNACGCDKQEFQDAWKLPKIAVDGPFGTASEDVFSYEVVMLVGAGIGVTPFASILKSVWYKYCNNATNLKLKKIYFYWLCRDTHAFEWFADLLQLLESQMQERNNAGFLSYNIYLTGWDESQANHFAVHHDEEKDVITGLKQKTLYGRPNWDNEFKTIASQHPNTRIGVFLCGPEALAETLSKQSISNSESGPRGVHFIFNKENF
Sequence of NADPH oxidase 5 (Homo sapiens) (Q96PH1 whole entry, looked up): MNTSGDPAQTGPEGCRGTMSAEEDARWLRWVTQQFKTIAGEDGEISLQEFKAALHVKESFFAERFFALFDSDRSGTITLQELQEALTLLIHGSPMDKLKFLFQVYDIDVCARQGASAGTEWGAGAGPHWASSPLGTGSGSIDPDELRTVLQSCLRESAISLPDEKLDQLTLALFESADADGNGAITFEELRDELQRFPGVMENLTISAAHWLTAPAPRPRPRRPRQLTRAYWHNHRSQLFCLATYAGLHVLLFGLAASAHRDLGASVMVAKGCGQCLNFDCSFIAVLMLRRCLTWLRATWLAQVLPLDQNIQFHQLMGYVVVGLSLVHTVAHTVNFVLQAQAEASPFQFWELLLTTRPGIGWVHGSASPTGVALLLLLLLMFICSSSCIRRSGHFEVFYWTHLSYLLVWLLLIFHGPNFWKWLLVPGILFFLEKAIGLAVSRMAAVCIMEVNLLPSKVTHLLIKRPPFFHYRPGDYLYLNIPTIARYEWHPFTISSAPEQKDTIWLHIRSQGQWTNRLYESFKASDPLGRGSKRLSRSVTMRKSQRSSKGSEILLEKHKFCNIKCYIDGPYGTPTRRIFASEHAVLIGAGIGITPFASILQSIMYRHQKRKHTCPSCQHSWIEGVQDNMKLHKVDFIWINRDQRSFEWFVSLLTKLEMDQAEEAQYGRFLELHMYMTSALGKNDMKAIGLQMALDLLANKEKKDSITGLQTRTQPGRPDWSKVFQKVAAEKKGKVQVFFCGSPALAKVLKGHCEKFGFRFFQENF

For the compound `CC(C)C(O)C1C=CC2C(=O)N(C)C(=O)C2N1N(c1ccccc1)c1ccccc1` (stereo not given), the z-score in assay [1] is -0.573 (inactive); in [3] it was 0.321 (inactive); in assay [4], 0.167 (inactive); in [5], -0.255 (inactive); in [6], 1.05 (inactive); in assay [7], -1.38. Besides, the z-score in assay [8] was -0.71 (inactive); in [9] it was -0.583 (inactive); in [10], -0.828; in assay [11] it was -0.659; in assay [12], -1.24; in assay [13] it was 0.689. Also, the z-score in [14] was 0.0007; in assay [15], 0.0729; in assay [16], -0.0204; in assay [17] it was -0.291 (inactive); in assay [18], -0.286; in assay [19] it was -0.387. Also, in assay [20], the z-score is -0.391 (inactive). The composite z-score in [2] stood at 0.213.
Turning to `COc1ccc([Si](C)(C)[C@H]2[C@H](CCn3cc(CCO)nn3)O[C@@]3(C(=O)N(Cc4ccc(N5C(=O)c6cccc7cccc5c67)cc4)c4ccccc43)[C@@H]2C)cc1`, the z-score in assay [1] was 1.91 (inactive); in assay [3] it was 4.64 (inactive); in assay [4], 0.882 (inactive); in assay [5] it was 0.134 (inactive); in assay [6] it was -0.627 (inactive); in [7], 1.64. The z-score in assay [8] is -0.985 (inactive); in assay [9], 1.82 (inactive); in assay [10] it was 1.44; in assay [11], -1.61; in assay [12], 1.36; in assay [13], -4.11. Besides, the z-score in assay [14] was -2.56; in [15], -4.29; in assay [16], -0.0483; in assay [17], -0.712 (inactive); in assay [18] it was -1.09; in [19], -2.18. In assay [20], the z-score is -2.57 (inactive). In assay [2], this compound came in with a composite z-score of 0.108.
For the compound `C=CC1c2cc(O)c(OC)cc2CCN1Cc1sc2ccccc2c1Cl` (stereo not given), the z-score in [1] is -1.38 (inactive); in assay [3], 17.9 (active); in [4] it was 5.17 (inactive); in assay [5], -0.604 (inactive); in assay [6] it was 1.41 (inactive); in assay [7] it was -0.248. Further, the z-score in [8] is -4.21 (inactive); in [9], -2.48 (inactive); in assay [10], -2.08; in assay [11], -4.28; in assay [12], 0.155; in assay [13], -4.42. For the same compound, the z-score in assay [14] is -3.24; in assay [15] it was -4.45; in [16], -3.08; in assay [17], -0.224 (inactive); in [18] it was -0.811; in assay [19] it was -0.358. Besides, the z-score in assay [20] is -0.784 (inactive). The composite z-score in [2] amounted to 0.268.
With `Cc1ccc(S[C@]2(C(=O)NC(C)C)CC(=O)N(C3Cc4ccccc4C3)[C@@H]2c2ccc(CO)cc2I)cc1`, the z-score in [1] was 0.135 (inactive); in assay [3], 8.47 (active); in assay [4], 1.39 (inactive); in assay [5], 1.67 (inactive); in [6], 0.13 (inactive); in assay [7], -0.086. Also, the z-score in [8] was 1.87 (inactive); in assay [9] it was -1.89 (inactive); in assay [10] it was 1.23; in [11], 0.6; in assay [12], -0.345; in assay [13], 0.425. In addition, the z-score in assay [14] was -1.7; in [15], -1.29; in assay [16] it was 0.221; in assay [17], -0.277 (inactive); in assay [18], -0.697; in assay [19], -2.19. Further, in assay [20], the z-score is -0.526 (inactive). The composite z-score in [2] is -0.788.
Take `COC(=O)c1c(CC[C@@H](CO)NC(=O)N[C@H](Cn2cc(-c3ccccc3C)nn2)C(C)C)oc(C(C)=O)c1C(=O)OC`: the z-score in assay [1] is 0.206 (inactive); in assay [3], 0.791 (inactive); in assay [4], -0.0484 (inactive); in [5] it was 1.56 (inactive); in [6], -0.52 (inactive); in assay [7], 1.29. For the same compound, the z-score in assay [8] is -3.2 (inactive); in [9] it was -2.16 (inactive); in assay [10] it was -1.77; in [11], -0.657; in [12], 1.55; in assay [13] it was 0.308. The z-score is -0.759 in [14]; -0.607 in [15]; -0.24 in [16]; 0.37 (inactive) in assay [17]; -0.353 in assay [18]; -1.27 in [19]. The z-score in [20] is -1.26 (inactive). Besides, the composite z-score in [2] is -0.112.
For the compound `CCCCN1CC=CC23O[C@@H]4C=CCOC(=O)[C@@H]4[C@H]2C(=O)N(C(C)CO)[C@@H]3C1=O` (stereo not given in full), the z-score in [1] is -0.65 (inactive); in assay [3], 0.596 (inactive); in [4], -0.404 (inactive); in [5], 0.436 (inactive); in assay [6] it was 0.111 (inactive); in assay [7] it was -0.163. The z-score in assay [8] was 0.953 (inactive); in [9], 0.56 (inactive); in assay [10] it was 1.51; in assay [11] it was -0.406; in assay [12] it was 0.434; in assay [13], -0.208. In addition, the z-score in assay [14] is 0.638; in assay [15], 0.0934; in assay [16], -1.02; in [17], -1.98 (inactive); in assay [18], -0.768; in assay [19], -0.0859. For the same compound, in assay [20], the z-score is -0.384 (inactive). Also, in [2], the composite z-score was -0.045.
`O=C1O[C@@H](c2ccccc2)[C@@H](c2ccccc2)N2[C@@H](c3ccc(O)cc3)[C@]3(C(=O)Nc4ccc(C#CC5=CCCCC5)cc43)[C@@H](C(=O)N3CCN(c4ncccn4)CC3)[C@H]12`: the z-score in assay [1] is 1.29 (inactive); in [3], 0.445 (inactive); in [4] it was 0.35 (inactive); in [5], -4.76 (inactive); in [6], 0.614 (inactive); in [7], 0.401. Besides, the z-score was 0.532 (inactive) in assay [8]; 0.278 (inactive) in assay [9]; 0.904 in assay [10]; -1.9 in assay [11]; 0.0112 in [12]; -1.25 in assay [13]. The z-score in assay [14] is -1.2; in [15] it was -2.78; in [16], -0.703; in [17], 0.701 (inactive); in assay [18] it was -0.588; in assay [19], -0.877. Also, in assay [20], the z-score was 0.785 (inactive). Also, the composite z-score in [2] was found to be 0.257.
As for `NCCCCCCNC(=O)[C@@H]1C[C@@H]2C(=O)N3CCC[C@H]3C(=O)N2[C@@H]1c1ccc(O)cc1`, the z-score in assay [1] was -1.12 (inactive); in [3], 1.67 (inactive); in assay [4], 0.026 (inactive); in assay [5], -0.653 (inactive); in assay [6] it was 0.105 (inactive); in assay [7] it was -0.164. Also, the z-score is 0.162 (inactive) in assay [8]; 0.116 (inactive) in assay [9]; -0.515 in assay [10]; -0.428 in assay [11]; 0.548 in assay [12]; 0.442 in [13]. In addition, the z-score was -0.0269 in assay [14]; -0.292 in assay [15]; -0.0719 in [16]; -0.202 (inactive) in assay [17]; 0.0552 in assay [18]; 0.0553 in [19]. In addition, the z-score in assay [20] is -0.578 (inactive). Further, the composite z-score in assay [2] was -0.508.
Consider `CCCc1cccc(=O)o1`, for which the z-score was -0.228 (inactive) in [1]; 0.342 (inactive) in assay [3]; -0.831 (inactive) in assay [4]; -0.832 (inactive) in [5]; -1.23 (inactive) in [6]; 0.274 in assay [7]. Further, the z-score in assay [8] was 0.685 (inactive); in assay [9] it was -0.173 (inactive); in assay [10] it was 0.173; in assay [11], -0.996; in assay [12], 0.369; in assay [13] it was -0.133. The z-score in [14] was 0.25; in assay [15] it was -0.316; in [16], -0.147; in [17], 0.72 (inactive); in assay [18] it was -0.417; in [19] it was -0.773. Also, the z-score in assay [20] is 0.366 (inactive). Besides, the composite z-score in assay [2] is 0.042.

(Values after PubChem BioAssay.)
